# From the supplement of paper PMC10849652
# Targets with a hit are over-represented here; the source holds about 7,900 in all. About 0.6% of all pairs of compound and target were hits. Unmarked numbers belong to inactive results.
# Assays:
# Assay in all cases: log2 fold change, soluble protein after heating vs DMSO (PISA); higher = thermal stabilisation; K562 cells, 10 uM, 30 min; active = over 0.2 and 3.5 SD of the protein, either way, in both replicates (recomputed)
# saracatinib = compound: CN1CCN(CCOc2cc(OC3CCOCC3)c3c(Nc4c(Cl)ccc5c4OCO5)ncnc3c2)CC1 [saracatinib]
# Method in brief: (§1)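 K562 cells (2×10^6 cells/mL) were treated with 10 μM compound for 30 min, and aliquots were heated for 3 min over 48°C-58°C. Pooled aliquots were extracted in PBS with 0.5% NP-40 at 4°C, and the supernatant after 21,000xg for 90 min was measured by TMTpro 16plex LC-MS/MS with channel sums equalised. Reported thermal stability, relative to control samples and from duplicates, is a log2 fold change.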
# sotrastaurin = compound: CN1CCN(c2nc(C3=C(c4c[nH]c5ccccc45)C(=O)NC3=O)c3ccccc3n2)CC1 [sotrastaurin]
# Method in brief: as §1
# alvocidib = compound: CN1CC[C@H](c2c(O)cc(O)c3c(=O)cc(-c4ccccc4Cl)oc23)[C@H](O)C1 [alvocidib]
# Method in brief: as §1
# Tubastatin A = compound: CN1CCc2c(c3ccccc3n2Cc2ccc(C(=O)NO)cc2)C1 [Tubastatin A]
# Method in brief: as §1
# [1] = compound: CNC(=O)C1=CC=CC=C1NC2=NC(=NC=C2Cl)NC3=C(C=C(C=C3)N4CCOCC4)OC
# Method in brief: as §1
# defactinib = compound: CNC(=O)c1ccc(Nc2ncc(C(F)(F)F)c(NCc3nccnc3N(C)S(C)(=O)=O)n2)cc1 [defactinib]
# Method in brief: as §1
# rucaparib = compound: CNCc1ccc(-c2[nH]c3cc(F)cc4c3c2CCNC4=O)cc1 [rucaparib]
# Method in brief: as §1
# [2] = compound: CNc1nc(-c2ccc3c(N)n[nH]c3c2)cc(N2C[C@@H](C(=O)NC3CCCCC3)CC[C@H]2C)n1
# Method in brief: as §1
# encorafenib = compound: COC(=O)N[C@@H](C)CNc1nccc(-c2cn(C(C)C)nc2-c2cc(Cl)cc(NS(C)(=O)=O)c2F)n1 [encorafenib]
# Method in brief: as §1
# [3] = compound: COC(=O)[C@H](CCSC)NC(=O)C1=C(C=C(C=C1)NC[C@H](CS)N)C2=CC=CC=C2
# Method in brief: as §1
# [4] = compound: COC1=CC=C(C=C1)CN2C=CC3=C2C=C(C=C3)C(=O)NO
# Method in brief: as §1
# filanesib = compound: CON(C)C(=O)N1N=C(c2cc(F)ccc2F)S[C@@]1(CCCN)c1ccccc1 [filanesib]
# Method in brief: as §1
# zotarolimus = compound: CO[C@H]1C[C@@H]2CC[C@@H](C)[C@@](O)(O2)C(=O)C(=O)N2CCCC[C@H]2C(=O)O[C@H]([C@H](C)C[C@@H]2CC[C@H](n3cnnn3)[C@H](OC)C2)CC(=O)[C@H](C)/C=C(\C)[C@@H](O)[C@@H](OC)C(=O)[C@H](C)C[C@H](C)/C=C/C=C/C=C/1C [zotarolimus]
# Method in brief: as §1
# idasanutlin = compound: COc1cc(C(=O)O)ccc1NC(=O)[C@@H]1N[C@@H](CC(C)(C)C)[C@](C#N)(c2ccc(Cl)cc2F)[C@H]1c1cccc(Cl)c1F [idasanutlin]
# Method in brief: as §1
# alisertib = compound: COc1cc(Nc2ncc3c(n2)-c2ccc(Cl)cc2C(c2c(F)cccc2OC)=NC3)ccc1C(=O)O [alisertib]
# Method in brief: as §1
# [5] = compound: COc1cc2nc(-c3cc(F)ccc3O)nc(N[C@@H]3CNC[C@H]3C(C)(C)O)c2cc1OC
# Method in brief: as §1
# gefitinib = compound: COc1cc2ncnc(Nc3ccc(F)c(Cl)c3)c2cc1OCCCN1CCOCC1 [gefitinib]
# Method in brief: as §1
# [6] = compound: COc1cccc2cc(-c3nc([C@H]4CC[C@H](C(=O)O)CC4)n4ncnc(N)c34)[nH]c12
# Method in brief: as §1
# lapatinib = compound: CS(=O)(=O)CCNCc1ccc(-c2ccc3ncnc(Nc4ccc(OCc5cccc(F)c5)c(Cl)c4)c3c2)o1 [lapatinib]
# Method in brief: as §1
# pictilisib = compound: CS(=O)(=O)N1CCN(Cc2cc3nc(-c4cccc5[nH]ncc45)nc(N4CCOCC4)c3s2)CC1 [pictilisib]
# Method in brief: as §1
# Sequence of UniProt Q92581 (Q92581 whole entry, looked up): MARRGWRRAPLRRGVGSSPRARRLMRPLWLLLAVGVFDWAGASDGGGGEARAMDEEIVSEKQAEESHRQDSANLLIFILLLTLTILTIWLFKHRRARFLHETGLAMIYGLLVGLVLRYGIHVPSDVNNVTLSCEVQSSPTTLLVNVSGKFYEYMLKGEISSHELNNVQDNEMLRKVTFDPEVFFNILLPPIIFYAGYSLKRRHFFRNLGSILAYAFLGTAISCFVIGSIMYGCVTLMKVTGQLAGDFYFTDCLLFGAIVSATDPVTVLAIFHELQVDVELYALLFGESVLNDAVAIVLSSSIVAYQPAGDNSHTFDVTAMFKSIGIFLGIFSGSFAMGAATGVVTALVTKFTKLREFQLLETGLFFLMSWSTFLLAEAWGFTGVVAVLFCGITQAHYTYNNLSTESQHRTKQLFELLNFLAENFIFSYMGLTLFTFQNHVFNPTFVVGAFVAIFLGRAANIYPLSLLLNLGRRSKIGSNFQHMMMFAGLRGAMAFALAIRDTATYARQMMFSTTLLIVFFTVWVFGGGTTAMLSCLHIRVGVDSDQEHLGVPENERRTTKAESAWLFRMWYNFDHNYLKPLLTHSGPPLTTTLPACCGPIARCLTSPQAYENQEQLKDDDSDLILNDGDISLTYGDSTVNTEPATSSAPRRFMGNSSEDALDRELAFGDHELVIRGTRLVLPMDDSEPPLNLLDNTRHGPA
# Sequence of UniProt Q9P289 (Q9P289 whole entry, looked up): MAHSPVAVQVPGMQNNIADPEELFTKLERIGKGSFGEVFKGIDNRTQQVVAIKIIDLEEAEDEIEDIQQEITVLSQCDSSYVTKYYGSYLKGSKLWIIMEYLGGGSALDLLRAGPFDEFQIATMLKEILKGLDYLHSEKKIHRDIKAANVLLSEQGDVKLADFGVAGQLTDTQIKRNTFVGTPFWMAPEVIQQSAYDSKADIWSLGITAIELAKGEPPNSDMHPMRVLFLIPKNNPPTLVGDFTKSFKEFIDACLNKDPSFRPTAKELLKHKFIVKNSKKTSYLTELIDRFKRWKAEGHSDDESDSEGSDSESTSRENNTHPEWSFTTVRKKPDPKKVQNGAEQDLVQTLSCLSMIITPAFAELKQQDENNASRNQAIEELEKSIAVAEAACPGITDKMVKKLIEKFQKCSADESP
# Sequence of UniProt Q92544 (Q92544 whole entry, looked up): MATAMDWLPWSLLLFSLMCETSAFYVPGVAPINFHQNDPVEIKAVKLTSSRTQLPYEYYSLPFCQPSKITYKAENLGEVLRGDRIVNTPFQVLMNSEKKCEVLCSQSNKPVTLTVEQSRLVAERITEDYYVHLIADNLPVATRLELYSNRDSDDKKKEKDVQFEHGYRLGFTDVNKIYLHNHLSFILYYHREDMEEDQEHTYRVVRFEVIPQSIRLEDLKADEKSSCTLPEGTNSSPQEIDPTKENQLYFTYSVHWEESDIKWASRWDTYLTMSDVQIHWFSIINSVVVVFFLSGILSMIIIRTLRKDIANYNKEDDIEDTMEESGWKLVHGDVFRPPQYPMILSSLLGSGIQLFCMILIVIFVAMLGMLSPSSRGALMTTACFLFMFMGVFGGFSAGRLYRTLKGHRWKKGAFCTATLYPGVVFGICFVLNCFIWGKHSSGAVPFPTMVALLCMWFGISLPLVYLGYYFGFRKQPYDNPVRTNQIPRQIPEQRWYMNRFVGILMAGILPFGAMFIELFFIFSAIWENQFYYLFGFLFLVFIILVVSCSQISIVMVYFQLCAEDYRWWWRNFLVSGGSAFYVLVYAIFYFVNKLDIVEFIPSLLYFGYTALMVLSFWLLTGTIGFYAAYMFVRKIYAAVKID
# Sequence of UniProt Q8WXA9 (Q8WXA9 whole entry, looked up): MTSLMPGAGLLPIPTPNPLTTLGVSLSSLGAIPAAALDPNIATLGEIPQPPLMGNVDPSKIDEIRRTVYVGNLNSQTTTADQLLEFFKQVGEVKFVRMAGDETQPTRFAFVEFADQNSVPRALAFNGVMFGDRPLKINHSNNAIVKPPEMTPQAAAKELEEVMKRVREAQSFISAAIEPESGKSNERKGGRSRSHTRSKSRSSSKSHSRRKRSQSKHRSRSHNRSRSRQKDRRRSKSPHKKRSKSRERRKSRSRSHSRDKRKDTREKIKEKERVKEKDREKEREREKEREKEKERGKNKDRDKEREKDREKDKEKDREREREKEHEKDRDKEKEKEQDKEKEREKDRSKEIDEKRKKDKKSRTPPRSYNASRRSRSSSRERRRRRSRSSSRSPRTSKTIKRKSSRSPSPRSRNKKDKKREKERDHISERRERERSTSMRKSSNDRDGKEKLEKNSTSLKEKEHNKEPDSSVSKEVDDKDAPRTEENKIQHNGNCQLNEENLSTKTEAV
# Sequence of UniProt Q8NBW4 (Q8NBW4 whole entry, looked up): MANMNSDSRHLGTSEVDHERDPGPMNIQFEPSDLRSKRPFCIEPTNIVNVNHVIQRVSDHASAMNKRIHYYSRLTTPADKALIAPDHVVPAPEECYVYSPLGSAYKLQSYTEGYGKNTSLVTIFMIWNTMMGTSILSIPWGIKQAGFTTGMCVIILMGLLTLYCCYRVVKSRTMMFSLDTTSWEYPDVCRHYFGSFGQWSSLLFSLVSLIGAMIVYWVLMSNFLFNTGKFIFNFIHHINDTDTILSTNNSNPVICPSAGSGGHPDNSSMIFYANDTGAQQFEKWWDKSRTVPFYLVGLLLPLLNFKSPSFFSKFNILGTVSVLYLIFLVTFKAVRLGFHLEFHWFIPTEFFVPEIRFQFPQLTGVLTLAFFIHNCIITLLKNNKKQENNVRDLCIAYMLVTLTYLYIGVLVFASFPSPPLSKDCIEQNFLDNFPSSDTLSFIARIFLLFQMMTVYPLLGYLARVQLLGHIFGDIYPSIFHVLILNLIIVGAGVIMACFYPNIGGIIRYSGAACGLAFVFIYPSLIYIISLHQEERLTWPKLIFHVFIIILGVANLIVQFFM
# Sequence of UniProt P08579 (P08579 whole entry, looked up): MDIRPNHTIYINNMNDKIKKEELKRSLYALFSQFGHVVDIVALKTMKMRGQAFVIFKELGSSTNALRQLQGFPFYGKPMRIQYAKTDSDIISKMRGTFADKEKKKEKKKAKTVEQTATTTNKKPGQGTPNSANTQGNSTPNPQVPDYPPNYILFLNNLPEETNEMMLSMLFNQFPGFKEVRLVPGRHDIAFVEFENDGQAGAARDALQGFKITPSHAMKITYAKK
# Sequence of UniProt Q9Y5L4 (Q9Y5L4 whole entry, looked up): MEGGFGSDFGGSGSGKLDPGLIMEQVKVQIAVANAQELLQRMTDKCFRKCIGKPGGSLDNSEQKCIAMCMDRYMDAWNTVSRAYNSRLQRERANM
# Sequence of UniProt O95926 (O95926 whole entry, looked up): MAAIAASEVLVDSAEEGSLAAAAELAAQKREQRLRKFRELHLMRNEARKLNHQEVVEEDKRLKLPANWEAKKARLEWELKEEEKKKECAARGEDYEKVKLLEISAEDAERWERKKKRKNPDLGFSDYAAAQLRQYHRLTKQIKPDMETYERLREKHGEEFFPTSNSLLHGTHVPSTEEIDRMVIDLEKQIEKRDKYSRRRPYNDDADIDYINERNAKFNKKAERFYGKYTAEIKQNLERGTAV
# Sequence of UniProt Q9ULP9 (Q9ULP9 whole entry, looked up): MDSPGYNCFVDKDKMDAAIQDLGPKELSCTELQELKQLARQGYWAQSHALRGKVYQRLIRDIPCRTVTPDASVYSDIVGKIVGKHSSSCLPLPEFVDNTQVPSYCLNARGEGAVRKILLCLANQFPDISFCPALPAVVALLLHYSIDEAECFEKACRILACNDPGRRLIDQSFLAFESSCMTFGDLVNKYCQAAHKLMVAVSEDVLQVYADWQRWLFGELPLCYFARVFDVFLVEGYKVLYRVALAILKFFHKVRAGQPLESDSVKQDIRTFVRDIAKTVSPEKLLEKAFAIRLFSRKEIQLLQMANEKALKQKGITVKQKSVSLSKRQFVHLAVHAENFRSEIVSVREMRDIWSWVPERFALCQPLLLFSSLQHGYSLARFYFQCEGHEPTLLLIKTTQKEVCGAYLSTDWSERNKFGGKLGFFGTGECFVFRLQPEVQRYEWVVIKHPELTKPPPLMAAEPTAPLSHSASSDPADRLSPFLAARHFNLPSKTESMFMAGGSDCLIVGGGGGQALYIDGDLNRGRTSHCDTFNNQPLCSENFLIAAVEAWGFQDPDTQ
# Sequence of UniProt Q08170 (Q08170 whole entry, looked up): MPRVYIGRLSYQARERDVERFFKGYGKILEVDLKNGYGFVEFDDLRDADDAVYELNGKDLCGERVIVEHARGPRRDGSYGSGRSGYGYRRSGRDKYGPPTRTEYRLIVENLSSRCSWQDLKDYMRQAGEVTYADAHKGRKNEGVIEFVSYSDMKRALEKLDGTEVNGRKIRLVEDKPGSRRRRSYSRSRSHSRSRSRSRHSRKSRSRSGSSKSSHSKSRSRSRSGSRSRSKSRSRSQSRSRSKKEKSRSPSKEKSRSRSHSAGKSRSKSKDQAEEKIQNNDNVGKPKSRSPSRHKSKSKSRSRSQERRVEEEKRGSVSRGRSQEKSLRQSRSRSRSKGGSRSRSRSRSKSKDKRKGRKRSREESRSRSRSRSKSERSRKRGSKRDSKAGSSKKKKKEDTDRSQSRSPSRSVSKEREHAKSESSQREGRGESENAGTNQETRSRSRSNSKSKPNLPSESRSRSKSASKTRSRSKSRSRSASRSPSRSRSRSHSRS
# Sequence of UniProt Q96CQ1 (Q96CQ1 whole entry, looked up): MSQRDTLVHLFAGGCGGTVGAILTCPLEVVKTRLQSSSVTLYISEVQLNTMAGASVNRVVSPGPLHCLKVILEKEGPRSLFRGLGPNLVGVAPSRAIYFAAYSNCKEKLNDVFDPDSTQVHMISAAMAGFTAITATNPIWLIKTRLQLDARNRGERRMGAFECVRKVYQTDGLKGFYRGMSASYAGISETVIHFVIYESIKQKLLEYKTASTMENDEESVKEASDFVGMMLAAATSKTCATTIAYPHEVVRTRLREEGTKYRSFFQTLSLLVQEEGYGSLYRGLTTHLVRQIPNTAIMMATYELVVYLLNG
Target,log2 fold change (saracatinib),log2 fold change (sotrastaurin),log2 fold change (alvocidib),log2 fold change (Tubastatin A),log2 fold change [1],log2 fold change (defactinib),log2 fold change (rucaparib),log2 fold change [2],log2 fold change (encorafenib),log2 fold change [3],log2 fold change [4],log2 fold change (filanesib),log2 fold change (zotarolimus),log2 fold change (idasanutlin),log2 fold change (alisertib),log2 fold change [5],log2 fold change (gefitinib),log2 fold change [6],log2 fold change (lapatinib),log2 fold change (pictilisib)
TM9SF4 (UniProt Q92544),-0.028,0.017,-0.008,-0.015,0.013,0.037,0.043,-0.046,0.039,-0.03,0.048,-0.04,0.036,0.004,-0.031,-0.023,0.086,0.004,0.274,-0.161
SLC25A36 (UniProt Q96CQ1),0.233,-0.057,-0.018,-0.027,0.013,0.011,0.066,0.016,-0.055,0.162,0.006,-0.069,0.013,-0.064,-0.03,0.083,-0.014,0.001,0.107,0.052
SNRPB2 (UniProt P08579),0.079,0.041,0.124,-0.11,0.02,0.193,0.058,-0.041,-0.037,0.054,-0.018,0.057,-0.035,0.021,-0.121,0.047,-0.021,-0.006,-0.002,0.006
SLC9A6 isoform 2 (UniProt Q92581),0.06,0.048,-0.016,-0.027,0.001,-0.027,-0.015,-0.07,0.008,0.053,-0.077,-0.051,-0.062,-0.011,-0.013,0.062,-0.017,0.071,0.003,0.129
STK26 (UniProt Q9P289),-0.027,0.009,0.018,-0.049,-0.057,0.067,-0.005,-0.001,0.032,0.054,0.018,-0.147,-0.03,0.045,-0.059,0.069,-0.037,0.009,0.019,-0.105
SP1 (UniProt P08047),0.022,0.016,0.023,-0.054,-0.015,0.01,0.066,-0.023,-0.019,0.025,-0.064,0.022,-0.033,-0.002,-0.025,-0.007,-0.043,0.005,-0.004,0.142
SLC38A9 (UniProt Q8NBW4),0.053,-0.184,-0.024,-0.05,0.025,-0.038,-0.048,-0.073,-0.001,0.001,0.033,0.064,-0.012,-0.004,0,0.053,-0.012,0.121,-0.065,-0.027
SREK1 isoform 2 (UniProt Q8WXA9),-0.034,-0.106,0.005,0.061,-0.422,-0.371,0.083,0.013,0.059,-0.007,0.26,-0.1,0.053,0.086,-0.096,-0.072,0.066,0.06,0.108,-0.001
SULT1A1 (UniProt P50225),0.052,-0.03,-0.061,-0.004,0.105,-0.214,-0.048,0.05,0.084,-0.125,0.161,0.034,0.042,-0.02,0.056,0.046,0.062,-0.03,0.026,0.138
SRSF4 (UniProt Q08170),-0.065,0.028,0.135,0.17,-0.283,0.045,0.165,0.013,0.154,0.023,-0.085,0.234,0.053,0.207,-0.137,-0.04,-0.014,-0.089,0.137,-0.007
SYF2 (UniProt O95926),-0.028,-0.041,0.383 (active),-0.016,-0.086,0.286,0.029,-0.14,-0.062,0.038,-0.236,0.069,-0.174,0.058,-0.07,0.191,-0.109,0.02,-0.025,-0.092
SUPT16H (UniProt Q9Y5B9),-0.125,-0.209,-0.359,0.374,0.034,-0.476 (active),-0.104,0.024,0.113,-0.138,0.106,-0.026,0.104,-0.057,0.12,-0.036,0.062,-0.023,0.035,0.011
TIMM13 (UniProt Q9Y5L4),0.065,-0.007,-0.035,-0.007,0.007,-0.038,-0.028,0.043,0.044,0,0.206,-0.091,0.042,-0.043,-0.006,-0.3 (active),-0.002,-0.01,0.027,-0.056
SUN2 (UniProt Q9UH99),-0.029,-0.09,0.015,0.053,-0.068,-0.05,0.03,-0.066,0.067,0.023,0.028,0.013,0.017,0.077,-0.044,-0.194,-0.078,-0.007,0.066,0.071
SLIRP (UniProt Q9GZT3),-0.068,-0.141,-0.143,0.019,-0.045,-0.005,0.148,-0.185,-0.094,0.096,0.088,-0.429 (active),-0.054,0.041,-0.08,-0.648 (active),0.041,0.023,-0.042,-0.15
TBC1D24 (UniProt Q9ULP9),-0.025,-0.016,-0.379 (active),-0.044,-0.075,-0.106,-0.148,0.077,-0.011,-0.005,0.032,-0.145,0.006,-0.127,-0.102,-0.028,0.007,0.05,0.032,-0.082
